Reference: PubChem BioAssay AID1376 (SRMLSC, 2008)
Among all 220,000 compounds or so, about 530 (0.24%) were called active. Cut-off read from the data, not from the text of the source: active = inhibition above about 13%; inconclusive = no clear call, values can overlap the other calls; inactive = below that. Shown is part of a subset that was picked to be rich in actives. Entries with a potency or affinity are not part of this list.

Molecular target: Bifunctional protein GlmU (Mycobacterium tuberculosis (strain ATCC 25618 / H37Rv)) (UniProt P9WMN3)
Sequence (P9WMN3 whole entry, looked up): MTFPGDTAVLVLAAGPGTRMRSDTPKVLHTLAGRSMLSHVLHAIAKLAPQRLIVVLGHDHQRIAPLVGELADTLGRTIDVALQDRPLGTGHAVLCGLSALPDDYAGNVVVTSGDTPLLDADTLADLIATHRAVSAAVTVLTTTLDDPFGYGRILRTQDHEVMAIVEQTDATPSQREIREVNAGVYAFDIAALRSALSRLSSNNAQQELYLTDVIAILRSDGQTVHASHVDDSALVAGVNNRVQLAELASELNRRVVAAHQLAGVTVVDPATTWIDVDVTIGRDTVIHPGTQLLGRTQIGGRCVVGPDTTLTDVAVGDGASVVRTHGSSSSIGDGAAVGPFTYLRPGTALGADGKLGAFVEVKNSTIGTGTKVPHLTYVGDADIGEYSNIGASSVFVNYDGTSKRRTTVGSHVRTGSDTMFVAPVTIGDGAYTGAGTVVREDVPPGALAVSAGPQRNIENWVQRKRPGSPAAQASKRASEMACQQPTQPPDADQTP
Assay: inhibition of mycobacterial GlmU enzyme – biochemical, glucosamine-1-phosphate acetyltransferase (AID 1376);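 note: 0% = complete reaction with vehicle and 100% = reaction without substrate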
Details: M. tuberculosis GlmU acetyltransferase enzyme assay; stronger effect = higher value;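 tested at 30 µM in the primary screen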

SMILES | inhibition
O=C1NC(=Nc2ccc(O)cc2)S/C1=C\C=C\c1ccco1 | 3.62% (inactive)
CCS(=O)(=O)N1CCN(CC(=O)NC2CCCCC2)CC1 | 2.03% (inactive)
O=c1cc(O)c2c(=O)n(-c3ccccc3)c3ccccc3c2o1 | 0.8% (inactive)
Cc1ccc(/C=C2\SC(=S)N(CC3CCCO3)C2=O)o1 (configuration not stated) | 9.7% (inactive)
O=C(c1ccccc1F)N1CCCC(C(=O)N2CCN(c3ccccc3)CC2)C1 (configuration not stated) | 4.78% (inactive)
O=C(O)c1ccc2c3c(cccc13)C(=O)N(c1ccccc1)C2=O | 5.53% (inactive)
CCOc1ccc(Cc2n[nH]c(=S)n2N)cc1 | 1.55% (inactive)
Cc1ccc(-n2ncc3c(=O)[nH]c(SC(C)C)nc32)cc1 | -6.03% (inactive)
O=c1oc2ccccc2c(Nc2ccccc2)c1[N+](=O)[O-] | 0.42% (inactive)
COC(=O)c1cnc(N2CCCN(S(=O)(=O)c3ccc(C(F)(F)F)cc3)CC2)nc1C(F)(F)F | 1.89% (inactive)
COC(=O)c1cc(-c2ccccc2)n[nH]1 | 1.61% (inactive)
O=C(CC1C(=O)N(c2ccccc2)C(=O)N1Cc1ccco1)Nc1ccccc1 (configuration not stated) | 0.18% (inactive)
CC(=O)c1ccc2c(c1)C1C=CCC1C(c1ccc(S(=O)(=O)N3CCOCC3)cc1)N2 (configuration not stated) | 0.66% (inactive)
CCOC(=O)c1ccc(NC(=S)N2CCC(C(N)=O)CC2)cc1 | 6.36% (inactive)
O=C(N/N=C/c1cccn1-c1cccc(C(=O)O)c1)Nc1ccccc1 | 7.06% (inactive)
Cc1nn(CCCC(=O)Nc2sc3c(c2C#N)CCC3)c(C)c1[N+](=O)[O-] | -0.77% (inactive)
NC(=O)Nc1cccc2ccccc12 | 14.6% (active)
O=C(Nc1cccc(N2CCCC2)c1)c1cccs1 | -6.15% (inactive)
Cc1ccc(C(C)C)c(OCC(=O)c2c(O)c3ccccc3oc2=O)c1 | 4.14% (inactive)
COC(=O)c1ccccc1NC(=O)Nc1cccc(C)n1 | 1.31% (inactive)
COc1ccc(S(=O)(=O)NCC2CCCN(C(=O)CNC(C)=O)C2)cc1 (configuration not stated) | -0.35% (inactive)
CC(C)(C)P(=O)(N1CCOCC1)N1CCOCC1 | -0.04% (inactive)
Cn1ccnc1Sc1cc(NCCCO)c([N+](=O)[O-])c2nonc12 | 3.47% (inactive)

SMILES | inhibition
CCCNC(=O)c1ccc(Cn2cc(C(F)(F)F)ccc2=O)cc1 | 0.72% (inactive)
Cc1ccc2c(c1)sc1nc(=O)n(-c3ccccc3)c(=O)n12 | 4.71% (inactive)
CC(C)c1cc(NCC2CCCO2)n2c(nc3ccccc32)c1C#N (configuration not stated) | 5.33% (inactive)
COc1cc(/C=C(\C#N)c2nc3ccccc3[nH]2)cc(OC)c1O | 4.95% (inactive)
C/C(=N\NC(=O)c1ccc(F)cc1)c1cccc(NC(=O)c2ccco2)c1 | 1.13% (inactive)
COc1ccc(N)c2c1C(=O)c1ccccc1C2=O | 11.8% (inactive)
CCC(C)(C)NC(=O)C(c1ccc(OC)cc1)N(CC1CCCO1)C(=O)CCC(=O)Nc1cc(C)on1 (configuration not stated) | 5.67% (inactive)
CCOc1cccc(C(=O)N(Cc2ccc(F)cc2)C2CCS(=O)(=O)C2)c1 (configuration not stated) | 3.65% (inactive)
O=C(O)c1cccc(-n2cccc2/C=C2/NC(=O)N(c3cccc(Cl)c3)C2=O)c1 | 2.42% (inactive)
Cn1cccc1/C=C1\SC(=S)N(NC(=O)c2ccccc2O)C1=O | 0.05% (inactive)
COc1ccc(N=C2NC(=O)/C(=C\C=C\c3ccco3)S2)cc1 | 8.93% (inactive)
CC(C)(Cc1ccc(O)cc1)NC(=O)CC(=O)N/N=C/c1ccc([N+](=O)[O-])cc1 | -2.21% (inactive)
Cc1ccc(S(=O)(=O)Nc2nccs2)cc1[N+](=O)[O-] | -3.62% (inactive)
O=C(Nc1ccc(F)cc1)c1ccc2nsnc2c1 | -5.81% (inactive)
OCCN1CCN(C(c2cccs2)c2ccc3cccnc3c2O)CC1 (configuration not stated) | 17.8% (active)
Cc1cc(/C=N/Nc2ccc([N+](=O)[O-])cn2)c(C)n1-c1ccc(C(=O)O)cc1 | 18.4% (active)
COc1cc(/C=C(\C#N)c2nc3ccc(C)cc3[nH]2)c([N+](=O)[O-])cc1OC | 2.93% (inactive)
O=c1c2[nH]c3cccc(Cl)c3c2ncn1CCN1CCCCC1 | 0.41% (inactive)
O=C(O)c1cccc2c1C(=O)c1ccccc1C2=O | -4.06% (inactive)
Clc1ccc(CSc2nnc(Cn3cnc4ccccc43)o2)cc1 | 15% (active)
Cc1cc2nc(=O)c(/C=C3\C=Nc4ccccc43)c(N)n2o1 | -5.38% (inactive)
COc1ccc(/C=C2/C(=N)N3C(=NC2=O)Sc2cc(S(C)(=O)=O)ccc23)cc1OC | 3.31% (inactive)
COc1cc(C(Nc2ccc(S(=O)(=O)N3CCC(C)CC3)cc2)C(=O)NCC2CCCO2)cc(OC)c1OC (configuration not stated) | 0.15% (inactive)

SMILES | inhibition
COCc1cc(C)nc(SCC(=O)Nc2cccc3cccnc23)c1C#N | 15.1% (active)
Cc1ccccc1NC(=O)Cn1nc(-c2ccccc2)nc1-c1ccccc1 | 1.21% (inactive)
O=C(O)c1ccc2c(c1)C(=O)/C(=C/c1ccccc1)C2=O | 18.9% (inactive)
CCC(=NC(C)c1ccccc1)c1c(O)n(C)c(=O)n(C)c1=O (configuration not stated) | -3.09% (inactive)
Cc1ccc(N2CCN(C(=O)Nc3cccc([N+](=O)[O-])c3)CC2C)cc1 (configuration not stated) | 5.55% (inactive)
Cc1cc(/C=C2\C(=O)NC(=O)N(c3ccc(F)cc3)C2=O)c(C)n1-c1cccc(C(=O)O)c1 | 2.99% (inactive)
O=C(/C=C/c1ccco1)Nc1cccc(C(=O)Nc2ccccc2C(=O)O)c1 | 14.7% (active)
COc1ccc(C(=O)Cc2ccc(F)cc2)c(OC)c1 | 8.08% (inactive)
O=C(NCc1n[nH]c(=S)n1-c1cccc(C(F)(F)F)c1)c1ccc(S(=O)(=O)N2CCCC2)cc1 | -1.04% (inactive)
COc1cccc(C2=NOC(C(=O)Nc3cc(OC)c(OC)c(OC)c3)C2)c1 (configuration not stated) | -0.12% (inactive)
O=[N+]([O-])c1ccc(NCc2ccccc2)c2nonc12 | 0.67% (inactive)
Cc1cc(C=O)c(C)n1-c1cccc(C(=O)O)c1 | 6.93% (inactive)
Cc1c(C(=O)O)sc2nc(CSc3nnc(-c4ccc(F)cc4)n3C)[nH]c(=O)c12 | -3.36% (inactive)
Cc1cc(C)n(-c2ccc(C(=O)OCC(=O)Nc3ccc(S(=O)(=O)N4CCCCC4)cc3)cc2)n1 | 0.24% (inactive)
CCN1CCN(c2cc(C)c3cc(NC(=O)c4cnccn4)ccc3n2)CC1 | -5.83% (inactive)
CCc1ccccc1Nc1nc(N)nc(COC(=O)c2cccn2C)n1 | 13.1% (active)
OCCC1CN(CC(c2ccccc2)c2ccccc2)CCN1C1CCCC1 (configuration not stated) | -0.28% (inactive)
CS(=O)(=O)N(Cc1ccco1)Cc1ccccc1Cl | 1.25% (inactive)
N#CC(c1nc2ccccc2nc1OCCO)S(=O)(=O)c1ccccc1 (configuration not stated) | 12.9% (active)
Nc1ccccc1NC1=CC(=O)CC(c2ccccc2)C1 (configuration not stated) | 2.07% (inactive)
S=c1[nH]nc(COc2ccc3ccccc3c2)o1 | 3.96% (inactive)
COc1ccccc1NS(=O)(=O)c1cc(NC(=O)c2sccc2C)ccc1N1CCCC1 | 0.4% (inactive)
O=C(CSc1ncn[nH]1)NCCOc1ccccc1 | -0.55% (inactive)

SMILES | inhibition
O=C(CSc1nnc(Cc2cccs2)n1-c1ccc(Cl)cc1)NCc1ccc2c(c1)OCO2 | 12.9% (active)
Cc1cccc(NC(=O)C2CCCC2)c1 | 13.7% (active)
Cc1ccc([N+](=O)[O-])cc1N(CC(=O)NCC1CCCO1)S(C)(=O)=O (configuration not stated) | 1.08% (inactive)
Cc1cccc(NC(=O)CN2C(=O)N/C(=C\c3cccn3-c3cccc(C(=O)O)c3)C2=O)c1 | -2.01% (inactive)
CCc1nc(N2CCN(S(C)(=O)=O)CC2)c2c3c(sc2n1)CCCC3 | -2.08% (inactive)
O=c1cc(O)c2c(=O)n(-c3ccccc3)c3c(c2o1)CCCCC3 | 13% (active)
Cc1ccc(N2C(=O)CSCC2=O)cc1 | -0.48% (inactive)
C/C(C/C(C)=C1/SC(=S)NC1=O)=C1\SC(=S)NC1=O | 49% (active)
O=C(Cc1ccc([N+](=O)[O-])cc1)NCc1ccc2c(c1)OCO2 | -3.22% (inactive)
OC1(CNCc2cn[nH]c2-c2cc3ccccc3o2)CCCCC1 | 14.3% (active)
Cc1cccc(N2C(=O)C(O)=C(C(=O)c3cccs3)C2c2ccc(Cl)cc2)n1 (configuration not stated) | 3.09% (inactive)
CC1CCN(C(c2nnnn2CCc2ccccc2)C(C)C)CC1 (configuration not stated) | 2.28% (inactive)
O=C(c1ccc2c(c1)OCO2)N1CCC2(CC1)OCCO2 | 5.09% (inactive)
CC(C)(O)C#Cc1ccc(CN2CCN(Cc3ccccc3)C(CCO)C2)s1 (configuration not stated) | 3.34% (inactive)
CC(=O)N1CCCSC1=Nc1ccccc1 | 1.84% (inactive)
COC(=O)c1ccc(S(=O)(=O)NCc2ccccn2)n1C | -0.35% (inactive)
C/C(=N\OCc1ccccc1C#N)c1cc2ccccc2o1 | -1.63% (inactive)
O=C1CSC(=S)N1/N=C/c1ccc(O)c([N+](=O)[O-])c1 | 55.6% (active)
CSc1cccc(NC(=O)C2CCCN2S(=O)(=O)c2ccc(Br)s2)c1 (configuration not stated) | 7.56% (inactive)
CC(=O)Nc1cccc(Oc2ccc([N+](=O)[O-])cc2Cl)c1 | 2.81% (inactive)
O=C(O)c1cc(-c2ccc(/C=C3\NC(=O)N(c4ccccc4)C3=O)o2)ccc1Cl | 13.6% (active)
O=C(N/N=C\c1ccccn1)C1c2ccccc2Oc2ccccc21 | -4.47% (inactive)
CC(C)CC12CN3CCN(CC(C3)/C1=N/O)C2 | 0.59% (inactive)
